{
  "source": "the supplement of paper PMC6555819",
  "data": [
    {"system": "LXRa homodimer (NR concentration 270 nM)", "assay": "PBM binding z-score (relative to random genomic background probes); higher = stronger binding; sequences stand for … in GC…GCGATTGACAGCGTAGAATGAAGG", "procedure,_shortened": "(§1)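 Regression normalization was applied to scanned fluorescence from custom Agilent 4×180K protein-binding microarrays. Before scanning, arrays were incubated 1 h with ligand-free nuclear receptor dimers, and binding was detected with antibodies against each partner (one per run). Binding z-scores use the random background probes as reference.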", "values": [
      {"sequence": "TTACTAAGGTGAAGGTCGTTGATCCCTCTGTAGA", "PBM binding z-score": 0.0636},
      {"sequence": "AGATGTAGGTTAAGGGTCATTCAGGTTGGTTCGC", "PBM binding z-score": 2.97},
      {"sequence": "CCGACTGGGCCATCAGGTCATTGATATCAACGTT", "PBM binding z-score": 0.75},
      {"sequence": "CAAACTAGGACACGAAAGGTCAAAGTCGAATGAC", "PBM binding z-score": 6.38},
      {"sequence": "CCTAGCAGGCCAGGGTAACTCAAGCATTTCGCTT", "PBM binding z-score": -0.559},
      {"sequence": "TCTAGTTGGTCAAAGCTCACACACTCGAAATGCG", "PBM binding z-score": 0.233},
      {"sequence": "TCTTGTAGATCAACAGGAGGTTAAGACAGATCGA", "PBM binding z-score": -0.145},
      {"sequence": "TCTAGTTGCTCAAAGGTCACACACTCGAAATGCG", "PBM binding z-score": 3.7},
      {"sequence": "TCTGCTAGGTCAACGATGGACAGCTAATCTGCTA", "PBM binding z-score": -0.31},
      {"sequence": "GCTGCTAGGTCAGGTTTGTCAGCTAACGGGTACG", "PBM binding z-score": -0.141},
      {"sequence": "CCTGCTGGGTCAATGGTCAGCTAAAGCAGCTCGC", "PBM binding z-score": -0.526},
      {"sequence": "GCAGACAAGTGAAACGCAGGTAACTCAGGGTGGC", "PBM binding z-score": -0.665},
      {"sequence": "TCGAGTAGGTTACCAATGGGGCGTTCAGCTTTCT", "PBM binding z-score": -0.684},
      {"sequence": "CCTCGGAGGCCAACAGGAGGTCAGAGCTGCCAGA", "PBM binding z-score": 1.48},
      {"sequence": "GTACCAAAGTGAATAGGTCGTTGATGAGTAGGCG", "PBM binding z-score": 0.178},
      {"sequence": "GCTCGGAGGACAAGGTCAGAGTTTTGTCCGTAGA", "PBM binding z-score": -0.00501},
      {"sequence": "TAGCCTAGGCCAGATCGGGCCAGTATACGCTATA", "PBM binding z-score": -0.865},
      {"sequence": "GCGACTGGGGCAAAGCAGGTTACCTTAAGGTTGG", "PBM binding z-score": -0.422},
      {"sequence": "GCATATAGGTAATACAAGGTGAAAGTGCGATTGT", "PBM binding z-score": 0.475},
      {"sequence": "CCTACTGGGCCACGAAAGGTCATTGAATCAGTGA", "PBM binding z-score": 4.09},
      {"sequence": "TCGAGTAGGATACCAATGGGGCATTCAGCTTTCT", "PBM binding z-score": -0.966},
      {"sequence": "TCTGCTAGGTCAACGATGGTCAGCTAATCTGCTA", "PBM binding z-score": -0.225},
      {"sequence": "CACCCTAGGTCAGGGCCAGTATAGGAGGAACGTT", "PBM binding z-score": 0.74},
      {"sequence": "CGAACTAGATCAAGGACAGTGAATCTCCGCACGC", "PBM binding z-score": -0.0881},
      {"sequence": "ATACCAAGGTGATCGTGACGTCGTTGATACTAAC", "PBM binding z-score": 0.147},
      {"sequence": "CCGACTGGAGCAAGGTTACCATAACGCACAGCCA", "PBM binding z-score": 0.116},
      {"sequence": "CCTACTGGGACAAAGGTCATTGATTCCAATGCTC", "PBM binding z-score": 4.66},
      {"sequence": "CCATACAGGTGAGAAGGTAACTCAGCCTCGATTA", "PBM binding z-score": 0.308},
      {"sequence": "ATACCAAGGTGATCGTGAGGTCGTTGATACTAAC", "PBM binding z-score": 0.615},
      {"sequence": "TTCCCAAGGTGAAAGGTCGTTGATGCACGCCTTG", "PBM binding z-score": 0.848},
      {"sequence": "TAGCCTCGGTCATGGGCCAGTATACCACGCGAAC", "PBM binding z-score": 0.0533},
      {"sequence": "CCTTACGGGTCACTCCAGGTTATCGCATCGGAGT", "PBM binding z-score": 2.05},
      {"sequence": "TCTAGCAGGCCAGAGGGTCACTAAAGAGGTACGG", "PBM binding z-score": -0.521},
      {"sequence": "TCTTGTAGATCAAGCAGGTTAAGAAGGCCTGAGT", "PBM binding z-score": -0.218},
      {"sequence": "GTACCAATGTGAATAGGTCGTTGATGAGTAGGCG", "PBM binding z-score": -0.443},
      {"sequence": "ACAGCCAGGTGATGAAGGTAACTCAGGCTATCAT", "PBM binding z-score": -0.468},
      {"sequence": "CGAACGAGGGCACGAGTTGATAGCAAATGCCGAT", "PBM binding z-score": -0.547},
      {"sequence": "TCGAGTAGGTTATGGGCATTCAGAATGGCGTCGA", "PBM binding z-score": -0.538},
      {"sequence": "TCTGCTAGGTCAACGACGGTCAGCTAATCTGCTA", "PBM binding z-score": 0.203},
      {"sequence": "TGGATGAGGTTATAAGATCAGGGAACGTTGCAAA", "PBM binding z-score": 0.181}
    ]},
    {"system": "LXRb:RXRa (NR concentration 270 nM, RXRa partner concentration 90 nM)", "assay": "PBM binding z-score (relative to random genomic background probes); higher = stronger binding; sequences stand for … in GC…GCGATTGACAGCGTAGAATGAAGG", "procedure,_shortened": "as §1", "values": [
      {"sequence": "TTACTAAGGTGAAGGTCGTTGATCCCTCTGTAGA", "PBM binding z-score": 2.08},
      {"sequence": "AGATGTAGGTTAAGGGTCATTCAGGTTGGTTCGC", "PBM binding z-score": 4.61},
      {"sequence": "CCGACTGGGCCATCAGGTCATTGATATCAACGTT", "PBM binding z-score": 1.38},
      {"sequence": "CAAACTAGGACACGAAAGGTCAAAGTCGAATGAC", "PBM binding z-score": 5.43},
      {"sequence": "CCTAGCAGGCCAGGGTAACTCAAGCATTTCGCTT", "PBM binding z-score": -0.682},
      {"sequence": "TCTAGTTGGTCAAAGCTCACACACTCGAAATGCG", "PBM binding z-score": 0.661},
      {"sequence": "TCTTGTAGATCAACAGGAGGTTAAGACAGATCGA", "PBM binding z-score": 0.737},
      {"sequence": "TCTAGTTGCTCAAAGGTCACACACTCGAAATGCG", "PBM binding z-score": 5.39},
      {"sequence": "TCTGCTAGGTCAACGATGGACAGCTAATCTGCTA", "PBM binding z-score": 1.28},
      {"sequence": "GCTGCTAGGTCAGGTTTGTCAGCTAACGGGTACG", "PBM binding z-score": 0.304},
      {"sequence": "CCTGCTGGGTCAATGGTCAGCTAAAGCAGCTCGC", "PBM binding z-score": 1.11},
      {"sequence": "GCAGACAAGTGAAACGCAGGTAACTCAGGGTGGC", "PBM binding z-score": -0.901},
      {"sequence": "TCGAGTAGGTTACCAATGGGGCGTTCAGCTTTCT", "PBM binding z-score": 0.47},
      {"sequence": "CCTCGGAGGCCAACAGGAGGTCAGAGCTGCCAGA", "PBM binding z-score": 1.58},
      {"sequence": "GTACCAAAGTGAATAGGTCGTTGATGAGTAGGCG", "PBM binding z-score": -0.156},
      {"sequence": "GCTCGGAGGACAAGGTCAGAGTTTTGTCCGTAGA", "PBM binding z-score": 1.56},
      {"sequence": "TAGCCTAGGCCAGATCGGGCCAGTATACGCTATA", "PBM binding z-score": -1.22},
      {"sequence": "GCGACTGGGGCAAAGCAGGTTACCTTAAGGTTGG", "PBM binding z-score": 0.247},
      {"sequence": "GCATATAGGTAATACAAGGTGAAAGTGCGATTGT", "PBM binding z-score": 0.725},
      {"sequence": "CCTACTGGGCCACGAAAGGTCATTGAATCAGTGA", "PBM binding z-score": 4.26},
      {"sequence": "TCGAGTAGGATACCAATGGGGCATTCAGCTTTCT", "PBM binding z-score": -0.394},
      {"sequence": "TCTGCTAGGTCAACGATGGTCAGCTAATCTGCTA", "PBM binding z-score": 1.44},
      {"sequence": "CACCCTAGGTCAGGGCCAGTATAGGAGGAACGTT", "PBM binding z-score": 1.2},
      {"sequence": "CGAACTAGATCAAGGACAGTGAATCTCCGCACGC", "PBM binding z-score": -0.756},
      {"sequence": "ATACCAAGGTGATCGTGACGTCGTTGATACTAAC", "PBM binding z-score": 0.547},
      {"sequence": "CCGACTGGAGCAAGGTTACCATAACGCACAGCCA", "PBM binding z-score": 0.511},
      {"sequence": "CCTACTGGGACAAAGGTCATTGATTCCAATGCTC", "PBM binding z-score": 4.9},
      {"sequence": "CCATACAGGTGAGAAGGTAACTCAGCCTCGATTA", "PBM binding z-score": 0.309},
      {"sequence": "ATACCAAGGTGATCGTGAGGTCGTTGATACTAAC", "PBM binding z-score": 1.5},
      {"sequence": "TTCCCAAGGTGAAAGGTCGTTGATGCACGCCTTG", "PBM binding z-score": 2.97},
      {"sequence": "TAGCCTCGGTCATGGGCCAGTATACCACGCGAAC", "PBM binding z-score": -0.073},
      {"sequence": "CCTTACGGGTCACTCCAGGTTATCGCATCGGAGT", "PBM binding z-score": 5.17},
      {"sequence": "TCTAGCAGGCCAGAGGGTCACTAAAGAGGTACGG", "PBM binding z-score": 0.924},
      {"sequence": "TCTTGTAGATCAAGCAGGTTAAGAAGGCCTGAGT", "PBM binding z-score": 0.226},
      {"sequence": "GTACCAATGTGAATAGGTCGTTGATGAGTAGGCG", "PBM binding z-score": -0.196},
      {"sequence": "ACAGCCAGGTGATGAAGGTAACTCAGGCTATCAT", "PBM binding z-score": -0.553},
      {"sequence": "CGAACGAGGGCACGAGTTGATAGCAAATGCCGAT", "PBM binding z-score": 0.453},
      {"sequence": "TCGAGTAGGTTATGGGCATTCAGAATGGCGTCGA", "PBM binding z-score": -0.2},
      {"sequence": "TCTGCTAGGTCAACGACGGTCAGCTAATCTGCTA", "PBM binding z-score": 1.97},
      {"sequence": "TGGATGAGGTTATAAGATCAGGGAACGTTGCAAA", "PBM binding z-score": 1.52}
    ]}
  ]
}
